According to PubChem BioAssay (NCI):
Where “and” joins values, the source holds several entries; their conditions need not be identical. Equal values may be shown once. The panel holds about 83,000 compounds, 20% with a hit somewhere; the sample as a whole holds those more often.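 Interpretation: 100, growth as untreated; towards 0, rising growth inhibition; 0, no net growth; 0 to -100, cell death. Compounds scoring below 10 were considered active.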 Calls of active or inactive are those of the source.

How the values were obtained:
Assay in all cases: NCI-60 one-dose screen, 48 h (100 = growth as untreated, 0 = no growth, -100 = all killed)
[1] = system: NCI-H23 lung; conditions: 10 µM unless noted
[2] = system: NCI-H226 lung; conditions: 10 µM unless noted
[3] = system: NCI-H322M lung; conditions: 10 µM unless noted
[4] = system: HOP-62 NSCLC; conditions: 10 µM unless noted
[5] = system: NCI-H460 lung; conditions: 10 µM unless noted
[6] = system: HOP-92 NSCLC; conditions: 10 µM
[7] = system: NCI-H522 lung; conditions: 10 µM
[8] = system: A549/ATCC NSCLC; conditions: 10 µM unless noted
[9] = system: 786-0 renal; conditions: 10 µM unless noted
[10] = system: COLO 205 colon; conditions: 10 µM unless noted
[11] = system: DU-145 prostate; conditions: 10 µM unless noted
[12] = system: K-562 leukemia; conditions: 10 µM unless noted
[13] = system: MDA-MB-231 breast; conditions: 10 µM unless noted
[14] = system: RXF 393 renal; conditions: 10 µM unless noted
[15] = system: SF-268 CNS; conditions: 10 µM unless noted
[16] = system: SF-295 CNS; conditions: 10 µM unless noted
[17] = system: SF-539 CNS; conditions: 10 µM unless noted
[18] = system: UACC-257 melanoma; conditions: 10 µM unless noted
[19] = system: M14 melanoma; conditions: 10 µM unless noted
[20] = system: MALME-3M melanoma; conditions: 10 µM unless noted

Row | Compound | growth [1] | growth [2] | growth [3] | growth [4] | growth [5] | growth [6] | growth [7] | growth [8] | growth [9] | growth [10] | growth [11] | growth [12] | growth [13] | growth [14] | growth [15] | growth [16] | growth [17] | growth [18] | growth [19] | growth [20]
1 | ClCCOCCOc1ccc(C2CCCCC2)cc1 | 113% (inactive) | 92.4% (inactive) | 121% (inactive) | 92.3% (inactive) | 106% (inactive) | 87.9% (inactive) | 93.8% (inactive) | 86.6% (inactive) | 88.8% (inactive) | 111% (inactive) | 102% (inactive) | 118% (inactive) | 103% (inactive) | 101% (inactive) | 109% (inactive) | 97.1% (inactive) | 102% (inactive) | 91.2% (inactive) | 108% (inactive) | 
2 | CCc1cc(C)cc(O)c1 | 107% (inactive) | 99.4% (inactive) | 105% (inactive) | 106% (inactive) | 110% (inactive) |  | 90.1% (inactive) | 108% (inactive) | 104% (inactive) | 116% (inactive) | 122% (inactive) | 100% (inactive) | 112% (inactive) | 94.4% (inactive) | 124% (inactive) | 116% (inactive) | 128% (inactive) | 96.1% (inactive) | 103% (inactive) | 112% (inactive)
3 | CN(C)c1ccc(/C=C\C(=O)c2ccccc2)cc1 | 98.4% (inactive) and 91% (inactive) and 97.5% (inactive) | 92.6% (inactive) and 98.6% (inactive) and 101% (inactive) | 97.2% (inactive) and 103% (inactive) and 88.5% (inactive) | 102% (inactive) and 101% (inactive) | 102% (inactive) and 99.8% (inactive) and 104% (inactive) | 103% (inactive) and 99.8% (inactive) and 86.1% (inactive) | 64.3% (inactive) and 60.4% (inactive) and 52.7% (inactive) | 67% (inactive) and 79.8% (inactive) and 82.4% (inactive) | 90.9% (inactive) and 89.7% (inactive) and 80.8% (inactive) | 104% (inactive) and 99.2% (inactive) | 86.8% (inactive) and 89.2% (inactive) and 79.1% (inactive) | 15.3% (inactive) and 26.7% (inactive) and 42.6% (inactive) | 104% (inactive) and 84.4% (inactive) and 105% (inactive) | 92.4% (inactive) and 102% (inactive) | 92.4% (inactive) and 90% (inactive) and 85.2% (inactive) | 66.3% (inactive) and 91.5% (inactive) and 98% (inactive) | 88% (inactive) and 95.7% (inactive) and 94.4% (inactive) | 83.8% (inactive) and 92.7% (inactive) and 98.1% (inactive) | 89.7% (inactive) and 79.2% (inactive) and 72.5% (inactive) | 87.5% (inactive) and 84.4% (inactive) and 83% (inactive)
4 | Cc1cc2ccccc2cn1 | 97.1% (inactive) and 114% (inactive) | 95.7% (inactive) and 96% (inactive) | 101% (inactive) and 98.4% (inactive) | 101% (inactive) | 107% (inactive) and 108% (inactive) |  | 109% (inactive) | 101% (inactive) and 118% (inactive) | 105% (inactive) and 111% (inactive) | 110% (inactive) and 119% (inactive) | 114% (inactive) and 122% (inactive) | 118% (inactive) and 102% (inactive) | 97.9% (inactive) and 107% (inactive) | 104% (inactive) | 101% (inactive) and 134% (inactive) | 100% (inactive) and 90.3% (inactive) | 102% (inactive) and 98.7% (inactive) | 97.3% (inactive) | 107% (inactive) and 111% (inactive) | 101% (inactive) and 100% (inactive)
5 | CC1CCC2(C(=O)O)CCC3(C)C(=CCC4C5(C)CCC(O)C(C)(C)C5CCC43C)C2C1C (centres undefined) | 91.9% (inactive) and 88.2% (inactive) | 67.9% (inactive) and 98% (inactive) | 67.3% (inactive) and 92.7% (inactive) | 5.46% (active) and 102% (inactive) | 44.5% (inactive) and 89.9% (inactive) | 42.5% (inactive) and 65.8% (inactive) | 31.1% (inactive) and 84.1% (inactive) | 24% (inactive) and 75.4% (inactive) | -31.3% (active) and 76.1% (inactive) | 78.5% (inactive) and 110% (inactive) | 44% (inactive) and 75.8% (inactive) | 14.4% (inactive) and 62.6% (inactive) | 28.1% (inactive) and 71.6% (inactive) | 40.9% (inactive) and 79.5% (inactive) | 28.9% (inactive) and 75.7% (inactive) | 28% (inactive) and 89.7% (inactive) | 43.1% (inactive) and 79% (inactive) | 39.8% (inactive) and 90.1% (inactive) | 41.1% (inactive) | 81.4% (inactive) and 88.9% (inactive)
6 | CN(C)CC1CCCCCC(CN(C)C)C1=O (centres undefined) | 97.2% (inactive) | 91.4% (inactive) | 116% (inactive) | 113% (inactive) | 106% (inactive) |  | -42.8% (active) | 106% (inactive) | 89.6% (inactive) | -80.9% (active) | 16.3% (inactive) | 0.401% (active) | 86.2% (inactive) | -5.99% (active) | 97% (inactive) | 76.8% (inactive) | 113% (inactive) | 53.1% (inactive) | 77.4% (inactive) | -29.8% (active)
7 | CC(C)(O)C(=O)O | 106% (inactive) | 102% (inactive) | 98.6% (inactive) | 99.9% (inactive) | 103% (inactive) | 91.7% (inactive) | 103% (inactive) | 102% (inactive) | 95.4% (inactive) | 104% (inactive) | 94.5% (inactive) | 123% (inactive) | 86.4% (inactive) | 113% (inactive) | 103% (inactive) | 103% (inactive) | 101% (inactive) | 99.8% (inactive) | 101% (inactive) | 88.4% (inactive)
8 | CC(=O)OCC1OC(OC(C)=O)C(OC(C)=O)C(OC(C)=O)C1OC(C)=O (centres undefined) | 107% (inactive) and 95.6% (inactive) | 94.9% (inactive) and 99.6% (inactive) | 111% (inactive) and 101% (inactive) | 83.4% (inactive) | 112% (inactive) and 104% (inactive) | 102% (inactive) and 98.9% (inactive) | 103% (inactive) | 103% (inactive) and 96.6% (inactive) | 102% (inactive) and 106% (inactive) | 104% (inactive) and 107% (inactive) | 107% (inactive) and 102% (inactive) | 111% (inactive) and 95.9% (inactive) | 124% (inactive) and 109% (inactive) | 102% (inactive) and 106% (inactive) | 108% (inactive) and 99% (inactive) | 98.2% (inactive) | 99.6% (inactive) and 103% (inactive) | 95.4% (inactive) and 101% (inactive) | 99.6% (inactive) and 103% (inactive) | 99.8% (inactive)
9 | Cc1ccc(S(=O)(=O)c2ccccc2)cc1 | 54.5% (inactive) | 85.6% (inactive) | 57.1% (inactive) | 44.2% (inactive) | 20.7% (inactive) | 58.7% (inactive) |  | 41.7% (inactive) |  | 18.4% (inactive) | 26.3% (inactive) | 23.2% (inactive) | 50% (inactive) | 39.3% (inactive) | 47.9% (inactive) | 2.7% (active) | 28.7% (inactive) | 8.5% (active) | 15.4% (inactive) | 66.6% (inactive)
10 | C#CCOC(=O)Nc1ccccc1 | 98.9% (inactive) | 108% (inactive) | 106% (inactive) | 113% (inactive) | 103% (inactive) | 102% (inactive) | 101% (inactive) | 97.4% (inactive) | 94.7% (inactive) | 106% (inactive) | 106% (inactive) | 96.9% (inactive) | 116% (inactive) | 124% (inactive) | 105% (inactive) | 107% (inactive) | 97.5% (inactive) | 93.7% (inactive) | 103% (inactive) | 115% (inactive)
